Laboratory results from PubChem BioAssay (NCATS).
Results filed as inconclusive are left out. Activity calls are given as the source filed them. The call rests on the fitted dose curve; in most records, active means well fitted curve in the direction sought with a large enough effect; inconclusive means small, poorly fitted or top-dose-only effect, or another doubt; inactive means no such curve, though single readings can be large; an effect the other way counts as inactive or inconclusive.

Test: qHTS for Inhibitors of Plasmodium falciparum (HB3) proliferation (AID 504318);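 further: 0% = DMSO vehicle and -100% = artemisinin control; nearly all actives have a fitted effect of over 60% in size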
Conditions: P. falciparum HB3 in erythrocytes, SYBR Green DNA, 72 h; series mostly up to 7.21 µM; activity change, negative = inhibition: at the top concentration
Summary of the method: (§1)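 Erythrocytes infected with P. falciparum line (0.3% parasitemia, 2.5% hematocrit final) incubated with compounds 72 h at 37 °C, 5% CO2; SYBR Green lysis buffer added, fluorescence read next day. Normalized to 0.29 uM artemisinin and DMSO.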

Activity change, negative = inhibition, inactive:
COC(=O)CC=C[C@@H](C)[C@H](NC(=O)OCC(Cl)(Cl)Cl)c1cccc(OC)c1 -11%
CCN1C(=NCc2ccc(OC)cc2)NC(c2cccc(F)c2)C(C(=O)OC)=C1C (stereo not drawn) 7.22%
C=CCN1C(=O)[C@@]2(CC(C)=CC[C@@H](C)O2)c2c(Br)cccc21 -1.86%
COC(=O)NC(c1ccc2c(c1)OCO2)C(C(=O)OC)C(=O)OC (stereo not drawn) 4.73%
COC(=O)N[C@H](C(C(=O)OC)=C(C)NCc1ccccc1)c1ccco1 -1.55%
CCN1C(=NCCCOC(C)C)N[C@H](c2ccccc2)[C@H](C(=O)OC)[C@H]1C 0.543%
C[C@@H]1CC[C@H]2C(=O)O[C@@H](Cc3ccccc3)CN2[C@@H]1c1ccc(Br)cc1 0.756%
COc1ccc(COC(=O)NN=C2C[C@@H](O)[C@@H](O)[C@@H]3[C@H]4C(=O)N(Cc5ccc6c(c5)OCO6)C(=O)[C@@H]4CC[C@H]23)cc1 -12.2%
C=C(Nc1ccc(OC)cc1)C(=O)OC -4.63%
CC(C)CON=C1C[C@@H](O)[C@@H](O)[C@@H]2[C@H]3C(=O)N(C[C@@H]4CCCO4)C(=O)[C@@H]3CC[C@H]12 3.04%
COc1ccc(COC(=O)NN=C2C[C@@H](O)[C@@H](O)[C@@H]3[C@H]4C(=O)N(C5CCCCC5)C(=O)[C@@H]4CC[C@H]23)cc1 -1.6%
C=CCOC(=O)N[C@H](c1ccco1)C(C(C)=O)C(C)=O 3.66%
COC(=O)C1=C(C(=O)OC)[C@@H]2N(C)c3ccc(OC)cc3[C@@]23C[C@@H](C(=O)OC)N(C(=O)c2cccs2)C3=N1 -4.32%

Test: qHTS for Inhibitors of Plasmodium falciparum (CP250) proliferation (AID 504320);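 further: plate controls were DMSO vehicle for no effect and 0.29 µM artemisinin control for full effect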
Conditions: P. falciparum CP250 in erythrocytes, SYBR Green DNA, 72 h; series mostly up to 6.7 µM; activity change, negative = inhibition: at the top concentration
Summary of the method: as §1

Activity change, negative = inhibition, inactive:
COC(=O)C1=C(C(=O)OC)[C@@H]2N(C)c3ccccc3[C@@]23CCC(=O)N(Cc2ccc(OC)cc2)C3=N1 -0.283%
C=CCN1C(=O)[C@@]2(CC(C)=C[C@@H](COc3ccccc3)O2)c2ccccc21 1.89%
COC(=O)C1=C(C(=O)OC)[C@@H]2N(CC=C(C)C)c3ccccc3[C@@]23CCC(=O)N(CCc2ccccn2)C3=N1 6.56%
CCCCCCC1=Cc2cc(OC)c(OC)cc2C(C(C(C)=O)C(=O)OCC)O1 (stereo not drawn) 1.96%
CCN1C(=NCc2ccc(OC)cc2)NC(c2cccc(F)c2)C(C(=O)OC)=C1C (stereo not drawn) -11.8%
CC(C)CON=C1C[C@@H](O)[C@@H](O)[C@@H]2[C@H]3C(=O)N(Cc4ccc5c(c4)OCO5)C(=O)[C@@H]3CC[C@@H]12 7.54%
C=CCN1C(=O)[C@@]2(CC(C)=CC[C@@H](C)O2)c2c(Br)cccc21 3.23%
COC(=O)[C@@H]1C=C[C@H](C)[C@H](CCOc2ccccc2)O1 3.12%
COC(=O)[C@H]1[C@@H](c2ccccc2)NC(=O)N(CCc2cc(OC)c(OC)c(OC)c2)[C@@H]1C -2.11%
CC#CCC1(C(=O)OC)C(=O)NC[C@H]1c1ccccc1 (stereo partly drawn) 6.06%
COc1ccc(O[C@H]2C=C[C@@H](c3ccccc3)O[C@H]2CON=C[C@@H](C)[C@H](OCc2ccccc2)C(C)C)cc1 3.52%
C[C@@H]1CC[C@H]2C(=O)N(Cc3ccc(Cl)cc3)C[C@@H](O)CN2[C@@H]1c1cccc(Br)c1 -0.568%
CC1=C[C@@H](C)O[C@@]2(C1)C(=O)Nc1cccc(Br)c12 0.347%
C[C@@H]1CC[C@H]2C(=O)N3[C@@H](CC[C@@H](C)[C@@H]3c3ccc(Br)cc3)C(=O)N2[C@@H]1c1ccc(Br)cc1 2.51%
C=CC[C@@]1(c2ccc(OC)cc2)Oc2ccccc2C2=NCCN=C21 -0.422%
CC(CCC(=O)OC[C@H]1O[C@H](C#Cc2ccccc2)C=C[C@H]1Oc1ccc(C)cc1)=NO[C@H](C)c1cn([C@H](CO)Cc2ccccc2)nn1 -8.07%

Potency, inactive:
COC(=O)CCCC1=CC2=CC(=O)C(C)(OC(=O)c3cccs3)C(=O)C2=CN1c1ccc(OC)cc1 (stereo not drawn)
CC1(OC(=O)CCc2ccccc2)C(=O)C=C2C=C(c3ccc(C#N)cc3)N(CC3CC3)C=C2C1=O (stereo not drawn)
COC(=O)CC1c2ccccc2C(Cc2ccc3c(c2)OCO3)=C(C)N1C(=O)OC (stereo not drawn)
COc1ccc(-c2nc3c(c4c2C[C@H](c2ccccc2)OC4)CN(S(=O)(=O)c2ccc(NC(C)=O)cc2)CC3)c(C)c1
